Data: ChEMBL document CHEMBL1961873, “Compounds: GSK PKIS; Assays: Nanosyn kinase panel” (2012)

Tests used:
[1] = target: Tyrosine-protein kinase Fyn (Homo sapiens) (UniProt P06241); conditions: at 1 µM
[2] = target: Tyrosine-protein kinase HCK (Homo sapiens) (UniProt P08631); conditions: at 0.1 µM
[3] = target: Tyrosine-protein kinase HCK (Homo sapiens) (UniProt P08631); conditions: at 1 µM
[4] = target: Insulin-like growth factor 1 receptor (Homo sapiens) (UniProt P08069); conditions: at 0.1 µM
[5] = target: Insulin-like growth factor 1 receptor (Homo sapiens) (UniProt P08069); conditions: at 1 µM
[6] = target: Insulin receptor (Homo sapiens) (UniProt P06213); conditions: at 0.1 µM
[7] = target: Insulin receptor (Homo sapiens) (UniProt P06213); conditions: at 1 µM
[8] = target: Insulin receptor-related protein (Homo sapiens) (UniProt P14616); conditions: at 0.1 µM
[9] = target: Insulin receptor-related protein (Homo sapiens) (UniProt P14616); conditions: at 1 µM
[10] = target: T1, Tyrosine-protein kinase ITK/TSK (Homo sapiens) (UniProt Q08881); conditions: at 0.1 µM
T1 sequence (whole entry): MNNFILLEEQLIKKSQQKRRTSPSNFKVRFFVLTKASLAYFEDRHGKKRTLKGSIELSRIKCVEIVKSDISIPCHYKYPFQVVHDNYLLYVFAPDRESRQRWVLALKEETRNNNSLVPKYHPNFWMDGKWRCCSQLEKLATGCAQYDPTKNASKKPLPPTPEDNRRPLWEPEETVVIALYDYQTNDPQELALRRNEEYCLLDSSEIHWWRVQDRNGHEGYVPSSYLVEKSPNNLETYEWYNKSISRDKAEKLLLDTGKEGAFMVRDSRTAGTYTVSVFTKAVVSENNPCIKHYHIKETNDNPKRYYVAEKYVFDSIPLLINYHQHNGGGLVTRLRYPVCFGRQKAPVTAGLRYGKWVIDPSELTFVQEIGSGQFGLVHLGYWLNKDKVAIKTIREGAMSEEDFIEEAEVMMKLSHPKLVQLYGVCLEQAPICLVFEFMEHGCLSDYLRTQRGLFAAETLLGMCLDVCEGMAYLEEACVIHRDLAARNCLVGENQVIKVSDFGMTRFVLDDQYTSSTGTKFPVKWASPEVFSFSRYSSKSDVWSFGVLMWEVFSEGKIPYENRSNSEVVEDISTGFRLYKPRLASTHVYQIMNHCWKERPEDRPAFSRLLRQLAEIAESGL

[11] = target: T1, Tyrosine-protein kinase ITK/TSK (Homo sapiens); conditions: at 1 µM
[12] = target: Tyrosine-protein kinase JAK1 (Homo sapiens) (UniProt P23458); conditions: at 0.1 µM
[13] = target: Tyrosine-protein kinase JAK1 (Homo sapiens) (UniProt P23458); conditions: at 1 µM
[14] = target: Tyrosine-protein kinase JAK2 (Homo sapiens) (UniProt O60674); conditions: at 0.1 µM
[15] = target: Tyrosine-protein kinase JAK2 (Homo sapiens) (UniProt O60674); conditions: at 1 µM
[16] = target: T2, Tyrosine-protein kinase JAK3 (Homo sapiens) (UniProt P52333); conditions: at 0.1 µM
T2 sequence (whole entry): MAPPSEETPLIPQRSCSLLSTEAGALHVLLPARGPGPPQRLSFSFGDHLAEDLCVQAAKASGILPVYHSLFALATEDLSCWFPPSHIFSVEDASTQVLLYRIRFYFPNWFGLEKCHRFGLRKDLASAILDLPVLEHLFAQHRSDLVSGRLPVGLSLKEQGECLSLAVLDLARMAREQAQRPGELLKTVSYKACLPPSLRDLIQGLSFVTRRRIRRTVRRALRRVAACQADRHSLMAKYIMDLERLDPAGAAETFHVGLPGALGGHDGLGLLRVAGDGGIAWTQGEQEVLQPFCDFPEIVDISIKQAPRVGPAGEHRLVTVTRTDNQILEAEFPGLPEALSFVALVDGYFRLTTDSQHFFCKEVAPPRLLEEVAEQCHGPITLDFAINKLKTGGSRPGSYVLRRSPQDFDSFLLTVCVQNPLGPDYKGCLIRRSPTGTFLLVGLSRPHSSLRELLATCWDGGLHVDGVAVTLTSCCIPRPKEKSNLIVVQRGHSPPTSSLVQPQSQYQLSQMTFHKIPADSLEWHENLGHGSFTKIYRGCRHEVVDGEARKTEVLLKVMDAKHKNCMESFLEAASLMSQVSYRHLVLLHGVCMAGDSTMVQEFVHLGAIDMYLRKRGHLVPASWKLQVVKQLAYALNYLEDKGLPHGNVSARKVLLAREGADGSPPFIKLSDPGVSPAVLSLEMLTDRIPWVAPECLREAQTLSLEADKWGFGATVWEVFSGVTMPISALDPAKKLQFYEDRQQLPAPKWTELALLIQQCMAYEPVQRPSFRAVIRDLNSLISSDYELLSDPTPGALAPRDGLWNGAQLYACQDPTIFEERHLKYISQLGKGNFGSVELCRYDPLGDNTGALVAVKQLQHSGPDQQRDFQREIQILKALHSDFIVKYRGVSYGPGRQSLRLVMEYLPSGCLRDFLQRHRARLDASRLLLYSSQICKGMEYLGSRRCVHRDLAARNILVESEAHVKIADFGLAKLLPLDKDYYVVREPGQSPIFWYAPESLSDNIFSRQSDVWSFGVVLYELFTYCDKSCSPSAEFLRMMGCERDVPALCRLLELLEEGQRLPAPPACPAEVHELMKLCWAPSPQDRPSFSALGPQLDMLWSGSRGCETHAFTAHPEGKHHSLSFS

[17] = target: T2, Tyrosine-protein kinase JAK3 (Homo sapiens); conditions: at 1 µM
[18] = target: Vascular endothelial growth factor receptor 2 (Homo sapiens) (UniProt P35968); conditions: at 0.1 µM
[19] = target: Vascular endothelial growth factor receptor 2 (Homo sapiens) (UniProt P35968); conditions: at 1 µM
[20] = target: Mast/stem cell growth factor receptor Kit (Homo sapiens) (UniProt P10721); conditions: at 0.1 µM;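 note: values are mean inhibition of KIT, from the GSK PKIS dataset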

Chain of Vascular endothelial growth factor receptor 2 (Homo sapiens) (P35968 whole entry): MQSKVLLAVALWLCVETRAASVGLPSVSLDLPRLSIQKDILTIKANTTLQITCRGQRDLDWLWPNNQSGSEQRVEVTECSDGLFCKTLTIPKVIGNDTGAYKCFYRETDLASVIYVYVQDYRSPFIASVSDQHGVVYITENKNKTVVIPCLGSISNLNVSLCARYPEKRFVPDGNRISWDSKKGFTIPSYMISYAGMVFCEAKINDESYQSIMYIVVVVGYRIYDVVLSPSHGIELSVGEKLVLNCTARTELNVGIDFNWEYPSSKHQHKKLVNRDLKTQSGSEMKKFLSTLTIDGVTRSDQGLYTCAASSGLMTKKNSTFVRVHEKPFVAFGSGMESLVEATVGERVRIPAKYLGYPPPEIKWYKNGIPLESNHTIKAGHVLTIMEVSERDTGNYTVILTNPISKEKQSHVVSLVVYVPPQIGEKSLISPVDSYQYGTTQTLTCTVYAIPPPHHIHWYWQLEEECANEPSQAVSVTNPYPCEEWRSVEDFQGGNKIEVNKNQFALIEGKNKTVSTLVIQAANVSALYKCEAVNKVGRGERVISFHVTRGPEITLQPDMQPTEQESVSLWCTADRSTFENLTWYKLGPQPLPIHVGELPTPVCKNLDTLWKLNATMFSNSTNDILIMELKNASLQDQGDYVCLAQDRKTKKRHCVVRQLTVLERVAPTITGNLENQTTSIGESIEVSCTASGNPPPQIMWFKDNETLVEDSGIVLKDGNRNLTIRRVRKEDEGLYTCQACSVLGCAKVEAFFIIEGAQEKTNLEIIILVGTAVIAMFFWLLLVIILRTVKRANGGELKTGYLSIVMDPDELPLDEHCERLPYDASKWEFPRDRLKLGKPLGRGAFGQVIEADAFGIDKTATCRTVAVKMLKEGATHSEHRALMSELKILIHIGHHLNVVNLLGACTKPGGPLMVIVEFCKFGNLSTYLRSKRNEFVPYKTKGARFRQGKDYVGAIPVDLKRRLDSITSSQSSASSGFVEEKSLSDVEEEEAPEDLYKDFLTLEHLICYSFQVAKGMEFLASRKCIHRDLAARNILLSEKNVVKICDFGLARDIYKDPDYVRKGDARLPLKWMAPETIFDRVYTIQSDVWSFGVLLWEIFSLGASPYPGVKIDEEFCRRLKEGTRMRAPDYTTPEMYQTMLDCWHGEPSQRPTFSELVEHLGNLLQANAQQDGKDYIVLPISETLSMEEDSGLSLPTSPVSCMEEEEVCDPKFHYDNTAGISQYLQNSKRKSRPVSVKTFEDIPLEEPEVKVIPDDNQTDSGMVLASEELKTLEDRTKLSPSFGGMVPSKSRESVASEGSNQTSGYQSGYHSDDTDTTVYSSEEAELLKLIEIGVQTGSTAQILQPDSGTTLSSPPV
Chain of Insulin receptor (Homo sapiens) (P06213 28-758 limits assumed): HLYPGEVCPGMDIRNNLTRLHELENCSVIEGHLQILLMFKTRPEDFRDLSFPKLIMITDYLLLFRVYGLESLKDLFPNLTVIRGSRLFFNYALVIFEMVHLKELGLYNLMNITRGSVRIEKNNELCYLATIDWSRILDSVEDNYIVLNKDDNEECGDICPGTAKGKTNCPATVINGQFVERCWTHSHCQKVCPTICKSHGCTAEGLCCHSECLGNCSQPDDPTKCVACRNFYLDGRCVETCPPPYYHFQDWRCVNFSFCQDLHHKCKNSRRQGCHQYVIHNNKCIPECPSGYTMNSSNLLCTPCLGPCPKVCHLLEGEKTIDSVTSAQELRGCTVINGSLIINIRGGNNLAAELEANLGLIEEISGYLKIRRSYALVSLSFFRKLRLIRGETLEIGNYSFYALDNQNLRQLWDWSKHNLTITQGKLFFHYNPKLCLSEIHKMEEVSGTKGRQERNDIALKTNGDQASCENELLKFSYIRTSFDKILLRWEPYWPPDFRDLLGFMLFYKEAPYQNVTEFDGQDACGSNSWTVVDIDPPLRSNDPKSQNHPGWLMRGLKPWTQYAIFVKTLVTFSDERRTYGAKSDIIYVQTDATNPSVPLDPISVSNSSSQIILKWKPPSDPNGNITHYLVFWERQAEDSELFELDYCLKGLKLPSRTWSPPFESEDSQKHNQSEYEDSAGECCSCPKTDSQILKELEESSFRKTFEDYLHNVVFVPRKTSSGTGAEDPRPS
Chain of Insulin receptor (Homo sapiens) (P06213 763-1382 limits assumed): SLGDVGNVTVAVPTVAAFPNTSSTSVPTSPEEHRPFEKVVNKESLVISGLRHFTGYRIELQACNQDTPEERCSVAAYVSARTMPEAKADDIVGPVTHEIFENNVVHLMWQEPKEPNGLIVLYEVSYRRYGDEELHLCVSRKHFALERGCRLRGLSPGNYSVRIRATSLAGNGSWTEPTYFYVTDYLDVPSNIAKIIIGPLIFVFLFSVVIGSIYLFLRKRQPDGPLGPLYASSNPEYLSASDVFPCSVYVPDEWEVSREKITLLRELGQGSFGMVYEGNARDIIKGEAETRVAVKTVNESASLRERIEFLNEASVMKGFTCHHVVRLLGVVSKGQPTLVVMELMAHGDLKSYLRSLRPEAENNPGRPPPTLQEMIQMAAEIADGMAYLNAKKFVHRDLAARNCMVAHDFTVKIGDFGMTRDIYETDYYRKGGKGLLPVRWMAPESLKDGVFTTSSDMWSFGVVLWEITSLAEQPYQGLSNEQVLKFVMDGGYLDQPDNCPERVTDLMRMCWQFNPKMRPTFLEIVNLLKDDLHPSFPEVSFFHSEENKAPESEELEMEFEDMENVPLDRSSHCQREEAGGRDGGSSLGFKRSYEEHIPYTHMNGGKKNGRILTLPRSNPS
Chain of Tyrosine-protein kinase JAK1 (Homo sapiens) (P23458 whole entry): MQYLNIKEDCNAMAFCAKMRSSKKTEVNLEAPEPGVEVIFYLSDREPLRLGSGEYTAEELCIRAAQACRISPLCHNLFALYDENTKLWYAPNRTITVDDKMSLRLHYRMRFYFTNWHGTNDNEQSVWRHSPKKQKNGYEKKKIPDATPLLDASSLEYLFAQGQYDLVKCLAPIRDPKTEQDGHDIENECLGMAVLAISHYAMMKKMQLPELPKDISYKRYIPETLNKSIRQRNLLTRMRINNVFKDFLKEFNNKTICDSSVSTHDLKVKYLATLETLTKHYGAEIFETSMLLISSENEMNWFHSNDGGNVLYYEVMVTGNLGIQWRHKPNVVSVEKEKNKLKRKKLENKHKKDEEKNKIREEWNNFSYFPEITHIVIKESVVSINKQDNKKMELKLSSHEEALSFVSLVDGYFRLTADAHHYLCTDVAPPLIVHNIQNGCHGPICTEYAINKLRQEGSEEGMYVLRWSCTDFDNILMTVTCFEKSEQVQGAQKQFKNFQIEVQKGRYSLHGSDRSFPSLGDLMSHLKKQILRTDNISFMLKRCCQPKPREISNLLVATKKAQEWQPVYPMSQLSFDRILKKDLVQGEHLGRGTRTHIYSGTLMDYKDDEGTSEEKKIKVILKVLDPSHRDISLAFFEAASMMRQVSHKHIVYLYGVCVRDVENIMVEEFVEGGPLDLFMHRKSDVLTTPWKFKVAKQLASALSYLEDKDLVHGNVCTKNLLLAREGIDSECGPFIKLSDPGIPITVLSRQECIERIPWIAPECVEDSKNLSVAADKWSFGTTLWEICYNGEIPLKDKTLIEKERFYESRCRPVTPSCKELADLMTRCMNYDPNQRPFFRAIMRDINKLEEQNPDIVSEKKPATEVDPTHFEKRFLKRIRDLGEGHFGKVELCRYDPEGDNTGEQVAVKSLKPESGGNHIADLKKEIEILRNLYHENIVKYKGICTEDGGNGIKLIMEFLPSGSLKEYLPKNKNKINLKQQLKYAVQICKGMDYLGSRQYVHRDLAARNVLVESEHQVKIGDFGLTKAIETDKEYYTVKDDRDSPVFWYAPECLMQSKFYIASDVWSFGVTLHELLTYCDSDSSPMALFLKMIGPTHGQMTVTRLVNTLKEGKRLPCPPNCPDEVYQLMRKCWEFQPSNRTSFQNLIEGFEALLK
Chain of Tyrosine-protein kinase JAK2 (Homo sapiens) (O60674 whole entry): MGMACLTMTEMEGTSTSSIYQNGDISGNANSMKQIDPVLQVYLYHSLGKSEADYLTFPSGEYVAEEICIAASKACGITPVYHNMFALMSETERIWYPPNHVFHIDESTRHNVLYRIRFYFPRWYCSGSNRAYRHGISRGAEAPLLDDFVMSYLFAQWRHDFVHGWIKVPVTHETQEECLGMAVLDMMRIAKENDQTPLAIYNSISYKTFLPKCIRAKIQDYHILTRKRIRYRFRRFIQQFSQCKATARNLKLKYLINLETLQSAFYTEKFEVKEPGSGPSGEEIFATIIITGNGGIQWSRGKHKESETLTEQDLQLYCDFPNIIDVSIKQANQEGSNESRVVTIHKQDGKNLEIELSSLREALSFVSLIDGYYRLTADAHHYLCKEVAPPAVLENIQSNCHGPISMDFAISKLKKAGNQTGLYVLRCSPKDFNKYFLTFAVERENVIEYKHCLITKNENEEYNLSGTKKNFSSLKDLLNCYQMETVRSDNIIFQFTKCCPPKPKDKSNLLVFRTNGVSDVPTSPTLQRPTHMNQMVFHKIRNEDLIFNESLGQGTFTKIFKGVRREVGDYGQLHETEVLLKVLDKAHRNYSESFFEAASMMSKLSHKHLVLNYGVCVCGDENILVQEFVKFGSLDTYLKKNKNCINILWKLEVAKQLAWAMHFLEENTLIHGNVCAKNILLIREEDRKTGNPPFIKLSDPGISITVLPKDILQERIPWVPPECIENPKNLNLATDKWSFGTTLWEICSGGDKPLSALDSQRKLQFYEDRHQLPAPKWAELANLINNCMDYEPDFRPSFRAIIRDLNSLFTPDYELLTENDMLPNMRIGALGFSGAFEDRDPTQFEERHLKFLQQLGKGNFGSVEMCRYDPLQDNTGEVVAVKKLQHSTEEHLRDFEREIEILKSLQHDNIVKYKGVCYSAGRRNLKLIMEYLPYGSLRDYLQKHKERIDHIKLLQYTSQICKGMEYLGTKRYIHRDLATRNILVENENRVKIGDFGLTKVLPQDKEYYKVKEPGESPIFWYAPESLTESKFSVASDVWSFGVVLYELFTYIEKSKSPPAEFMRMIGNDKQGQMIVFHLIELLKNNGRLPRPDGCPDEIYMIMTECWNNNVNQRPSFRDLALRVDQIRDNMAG

SMILES	inhibition [1]	inhibition [2]	inhibition [3]	inhibition [4]	inhibition [5]	inhibition [6]	inhibition [7]	inhibition [8]	inhibition [9]	inhibition [10]	inhibition [11]	inhibition [12]	inhibition [13]	inhibition [14]	inhibition [15]	inhibition [16]	inhibition [17]	inhibition [18]	inhibition [19]	inhibition [20]
COc1cc2c(cc1Nc1nc(Nc3ccsc3C(N)=O)c3cc[nH]c3n1)N(C(=O)CN(C)C)CCC2	6.09%	14%	16.6%	99.3%	101%	102%	99.9%	95.7%	97.3%	-1.24%	0.88%	3.36%	1.85%	3.45%	-0.28%	-2.19%	-1.7%	1.27%	5.32%	
CCn1c(-c2nonc2N)nc2c(C#CC(C)(C)O)nc(O[C@@H](CN)c3ccccc3)cc21	25%	0.41%	14.1%	-2.18%	-0.35%	1.17%	1.91%	-1.87%	-2.16%	0.11%	0.91%	-1.37%	4.4%	-0.3%	0.78%	0.59%	3.54%	86.8%	75.4%	-1.5%
COc1cccc(-n2ncc3c(N/N=C/c4ccncc4)ncnc32)c1	73.8%	15.7%	59.2%	4.62%	4.88%	6.46%	7.36%	1.64%	5.33%	1.63%	5.47%	5.43%	15.3%	2.01%	13.5%	-0.96%	10.6%	28.8%	69.2%	13.5%
Fc1ccc(-c2ncn(C3CCNCC3)c2-c2ccnc(Oc3ccccc3)n2)cc1	-3.36%	2.11%	1.98%		-4.15%	2.42%	3.05%	0.57%	0.22%	-3.91%	-3.42%	1.24%	-0.07%	-0.28%	-0.02%	-6.39%	-5.72%	4.3%	6.72%	0.89%
CCn1c(-c2nonc2N)nc2c(C#CCN)ncc(OCCCN)c21	-1.61%	0.79%	-3.58%	-5.07%	-6.11%	-5.48%	-4.01%	-0.39%	0.07%	0.2%	-1.36%	4.06%	13.7%	-1.01%	-1.7%	5.62%	4.64%	-3.31%	5.24%	-1.96%
COc1cccc(COc2cc(-n3cnc4ccccc43)sc2C(N)=O)c1	2.15%	-1.32%	-0.98%	-3.85%	-1.64%	-3.2%	0.19%	-0.6%	-1.17%	-2.19%	0.54%	-1.14%	0.01%	-1.09%	-2.1%	-1.45%	-1.13%	-3.84%	3.07%	0.16%
NS(=O)(=O)c1ccc(N/C=C2\C(=O)Nc3ccc4ncsc4c32)cc1	9.66%	9.53%	28.9%	16%	19.4%	0.99%	11.7%	0.69%	4.17%	1.17%	8.24%	5.09%	26.8%	1.74%	11.1%	6.45%	54.4%	43.8%	75.3%	50%
NS(=O)(=O)c1ccc(-c2ccc3c(NC(=O)C4CC4)n[nH]c3c2)cc1	2.42%	4.22%	9.28%	0.89%	1.61%	1.23%	2.43%	3.82%	2.73%	1.9%	6.67%	1.47%	-1.13%	1.06%	2.65%	-0.06%	2.45%	3.61%	8.35%	3.61%
COc1cc(C=NNc2ncnc3c2cnn3Cc2ccccc2)ccc1O	4.87%	3.29%	33.7%	-3.54%	-1.6%	-3.1%		-3.04%	-4.41%	-1.61%	0.65%	-5.07%	3.34%	-1.56%	-0.04%	0.38%	3.71%	-1.08%	12.2%	-5.78%
NC(=O)c1sc(-n2cnc3cc(C(F)(F)F)ccc32)cc1OCc1ccccc1Br	7.58%	2.82%	0.29%	-2.64%	0.95%	0.33%	1.77%	1.13%	-0.33%	-0.64%	1.42%	5.27%	5.31%	0.93%	-0.32%	-1.17%	0.71%	1.59%	4.43%	-1.21%
CCn1c(-c2nonc2N)nc2c(C#CC(C)(C)O)ncc(OCC3CCNCC3)c21	2.15%	2.07%	5.41%	-3.92%	-4.46%	2.75%	1.72%	2.1%	2.17%	-2.28%	-1.96%	4.7%	12.5%	0.61%	1.31%	-4.99%	-3.39%	34.8%	71.2%	4.46%
Nc1nonc1-c1nc2cnccc2n1C1CCCCC1	4.39%	-1%	0.66%	-3.43%	-0.98%	-0.54%	-0.22%	-2.35%	-3.62%	-0.34%	0.48%	-2.62%	2.81%	-0.95%	-0.41%	-0.04%	3.98%	6.99%	46.3%	-1.47%
Cc1cc(-c2ccco2)cc(C)c1/C=C/c1cncc(-c2nn[nH]n2)c1	1.98%	1.62%	3.34%	-1.5%	1.06%	0.61%	0.42%	1.36%	-0.21%	-0.49%	0.9%	-0.35%	3.09%	0%	-0.44%	-1.94%	0.31%	-2.08%	-0.14%	-0.86%
CCn1c(-c2nonc2N)nc2c(C#CC(C)(C)O)ncc(OC[C@@H]3CCCN3)c21	1.07%	-1.1%	1%	-4.88%	0.19%	0.85%	-1.35%	-1.3%	-0.44%	-1.58%	0.41%	0.75%	2.18%	-1.4%	-2.12%	-2.14%	0.33%	31.2%	81.3%	-1.26%
